# Unmarked numbers belong to inactive results. Results filed as inconclusive are left out. Where a call stands in place of a potency, no number is given. Active and inactive are the calls of the source. Unless noted, calls follow the shape of the dose curve; as a rule, active = well fitted curve in the direction sought with a large enough effect; inconclusive = small, poorly fitted or top-dose-only effect, or another doubt; inactive = no such curve, though single readings can be large; an effect the other way counts as inactive or inconclusive.
# How the values were obtained:
# [1] = target: Beta-2 adrenergic receptor (Homo sapiens) (UniProt P07550); experiment: qHTS validation assay of beta-arrestin-biased ligands of beta2-adrenergic receptor (AID 485366)
# Method in brief: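 Tango cells (recombinant beta2-AR with recombinant beta-arrestin; recruitment releases tTA driving luciferase) were treated with compounds titrated up to 46 microM for 18 hr at 37 degrees C. Luminescence gave %Activity, and concentration-response curves were curve-classified.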
# [2] = target: ATP-dependent 6-phosphofructokinase (Trypanosoma brucei brucei) (UniProt O15648); experiment: qHTS Validation Assay to Find Inhibitors of T. brucei phosphofructokinase (AID 485368)
# Method in brief: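 Compounds (up to 57 uM, titration series) were pinned into substrate buffer, then 1.25 nM PFK added; after 45 min at room temperature, ADP product was quantified by ADP-Glo luminescence and concentration-response curves fitted.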
# [3] = Quantitative high throughput screen for delayed death inhibitors of the malarial parasite plastid, 96 hour incubation (AID 488745); also: series mostly up to about 29 µM; nearly all actives have a fitted effect of over 70% in size
# Method in brief: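 Luciferase-expressing P. falciparum in erythrocytes (2% hematocrit, 0.1% parasitemia) incubated with compound for 96 h at 37 C, 5% CO2, in RPMI 1640 with 0.5% Albumax. Growth inhibition read as decreased luminescence.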
# [4] = Quantitative high throughput screen for delayed death inhibitors of the malarial parasite plastid, 48 hour incubation (AID 488752); also: nearly all actives have a fitted effect of over 65% in size
# Method in brief: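 Erythrocytes infected with firefly luciferase-expressing P. falciparum (2% hematocrit, 0.1% parasitemia) cultured with compound for 48 h at 37 C, 5% CO2, in RPMI 1640/0.5% Albumax. Growth inhibition read as loss of luminescence.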
# [5] = target: Thioredoxin reductase 1, cytoplasmic (Rattus norvegicus) (UniProt O89049); experiment: qHTS Assay for Substrates of Mammalian Selenoprotein Thioredoxin Reductase 1 (TrxR1) (AID 488772);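 also: NADPH fluorescence in the first read after selenite addition and not the 8 min delta; series mostly up to about 57 µM; a drop in NADPH fluorescence below the no-compound background marks a TrxR1 substrate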
# Method in brief: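 Quantitative HTS in Tris-HCl buffer at pH 7.5 with EDTA and Tween-20, using rat TrxR1, 400 uM NADPH and 400 uM selenite (final). A fall in initial NADPH fluorescence relative to background marked substrate behaviour.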
# [6] = target: Thioredoxin reductase 1, cytoplasmic (Rattus norvegicus) (UniProt O89049); experiment: qHTS Assay for Inhibitors of Mammalian Selenoprotein Thioredoxin Reductase 1 (TrxR1) (AID 488773); conditions: Potency: inhibition;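 also: drop in NADPH fluorescence over an 8 min run after selenite addition; series mostly up to about 57 µM; nearly all actives have a fitted effect of over 40% in size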
# Method in brief: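 Steps: enzyme (90 nM) plus NADPH (400 uM final), 5 min at ~22 deg C; compound added, 15 min; selenite (400 uM final) added; fluorescence followed for 8 min. Concentration-response curves derived from the normalized delta values.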
# [7] = target: Flap endonuclease 1 (Homo sapiens) (UniProt P39748); experiment: qHTS Validation Assay for the Inhibitors of Human Flap endonuclease 1 (FEN1) (AID 488816)
# Method in brief: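 FEN1, dispensed as a 10 nM reagent, was preincubated with pin-transferred compounds for 15 min at room temperature before substrate was added (50 nM final). Plates were read at 0 and 15 min, and a four-parameter Hill equation was fitted to the concentration-response data.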
# [8] = target: M-phase phosphoprotein 8 (Homo sapiens) (UniProt Q99549); experiment: qHTS Validation Assay for Inhibitors for MPP8 Chromodomain Interactions with Methylated Histone Tails (AID 488949);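 also: AlphaScreen signal from MPP8 chromodomain bound to biotinylated H3K9me3 peptide; top concentration of the series differs between compounds; nearly all actives have a fitted effect of over 55% in size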
# Method in brief: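 AlphaScreen read-out: streptavidin donor and nickel chelate acceptor beads (final 10 ug/mL), 30 min in the dark at RT. Complex of 50 nM MPP8 and 50 nM b-H3(1-18)K9me3 peptide had been exposed to compounds for 30 min beforehand.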
# [9] = target: Chromobox protein homolog 1 (Homo sapiens) (UniProt P83916); experiment: qHTS Validation Assay for Inhibitors of HP1-beta Chromodomain Interactions with Methylated Histone Tails (AID 488953);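 also: loss of AlphaScreen luminescence from HP1-beta binding biotinylated H3K9me3 peptide; series mostly up to about 110 µM; nearly all actives have a fitted effect of over 50% in size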
# Method in brief: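 HP1-beta (50 nM) preformed 30 min with biotinylated H3(1-18)K9me3 peptide (50 nM) in PBS pH 7.4, 0.01% Tween-20. Compounds added for 30 min at room temperature. Complex disruption read by AlphaScreen with streptavidin donor/nickel chelate acceptor beads (10 ug/mL each).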
# [10] = target: Methanococcus maripaludis chaperonin (MmCpn) (UniProt Q6LX38); experiment: High-Throughput Screening for Modulators of Cytosolic Chaperonin Activity: MmCpn Primary Screen (AID 488978);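 also: 50 nM MmCpn enzyme hydrolysing 30 µM ATP at 37 °C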
# Method in brief: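 ADP formation read by HTRF Transcreener, 665/590 nm emission after 320 nm excitation. Enzyme: archaeal chaperonin at 50 nM final; substrate ATP 30 uM final; 10 min, 37C, after 5 min compound preincubation at RT.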
# [11] = target: Thyrotropin receptor (Homo sapiens) (UniProt P16473); experiment: qHTS Assay for Antagonists of the Thyroid Stimulating Hormone Receptor (AID 488980); also: series mostly up to about 58 µM
# Method in brief: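 TSHR-HEK293 cells; 70 uM RO 20-1724 PDE inhibitor; compound + EC80 TSH (4 nM final); anti-cAMP cryptate antibody/cAMP-d2 in lysis buffer, 30 min RT; HTRF 665/620 nm read.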
# [12] = target: D(1A) dopamine receptor (Homo sapiens) (UniProt P21728); experiment: HTS Assay for Allosteric Agonists of the Human D1 Dopamine Receptor: Primary Screen for Agonists (AID 488981)
# Method in brief: (§1)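 Tetracycline-induced HEK293 T-REx cells force-coupled to calcium signalling were incubated overnight at 30 C and dye-loaded at room temperature. Calcium flux over 180 s after compound addition flagged agonists; a further 180 s read after EC20 dopamine flagged potentiators.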
# [13] = target: D(1A) dopamine receptor (Homo sapiens) (UniProt P21728); experiment: HTS Assay for Allosteric Agonists of the Human D1 Dopamine Receptor: Primary Screen for Potentiators (AID 488982)
# Method in brief: as §1
# [14] = target: D(1A) dopamine receptor (Homo sapiens) (UniProt P21728); experiment: HTS Assay for Allosteric Agonists of the Human D1 Dopamine Receptor: Primary Screen for Antagonists (AID 488983);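 also: calcium flux response to an EC80 dopamine challenge measured with no-wash dye; nearly all actives have a fitted effect of over 65% in size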; also: potency is read from the fitted curve at half-maximal effect
# Method in brief: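 Tetracycline-induced HEK293 T-REx D1 line, force-coupled to calcium flux, read with no-wash calcium dye. Compound added after 10 s baseline, read 180 s for agonism, then EC80 dopamine added and read a further 180 s.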
# [15] = Validation screen for small molecules that induce genotoxicity in human embryonic kidney (HEK293T) cells expressing luciferase-tagged ELG1 (AID 493106)
# Method in brief: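 HEK293T cells expressing luciferase-tagged ELG1, 2,000 cells/well, exposed to compound 16 hr at 37 °C, 5% CO2. Luciferase read after ONE-Glo, 30 min at room temperature; increased signal indicates genetic stress.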
# [16] = target: ATPase family AAA domain-containing protein 5 (Homo sapiens) (UniProt Q96QE3); experiment: Validation screen for small molecules that inhibit ELG1-dependent DNA repair in human embryonic kidney (HEK293T) cells expressing luciferase-tagged ELG1 (AID 493107);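 also: cells co-treated with the DNA-damaging agent 5-fluorouridine alongside compound; series mostly up to about 46 µM; inhibitors lower the ELG1-luciferase luminescence signal; nearly all actives have a fitted effect of over 70% in size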
# Method in brief: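 HEK293T cells expressing luciferase-tagged ELG1, 2,000 per well, treated with 5-fluorouridine plus compound for 16 h at 37 C. ONE-Glo luminescence after 30 min at room temperature reports ELG1 reporter level.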
# [17] = target: Transient receptor potential cation channel subfamily V member 1 (Homo sapiens) (UniProt Q8NER1); experiment: HTS Assay for Compounds that Act as Enhancers of the Vanilloid Receptor 1 (AID 488979)
# Method in brief: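 TRPV1-expressing cells loaded with Fluo-8 calcium dye; compounds added and calcium influx read kinetically for 3 min (agonist phase), then capsaicin at EC20 added and read 2 min more for enhancement. Fluorescence ex 480/em 520 nm.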
# [18] = target: Thyrotropin-releasing hormone receptor (Homo sapiens) (UniProt P34981); experiment: qHTS for Small Molecule Agonists and Allosteric Enhancers of Human TRH Receptor: Validation Screen for Agonists (AID 493127;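 active = calcium activation more than 3 SD above the typical response in the agonist read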); conditions: TRH receptor agonist cell assay; at 2 µM; stronger effect = higher value
# Method in brief: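 TRHR cells loaded with fluo-8 calcium dye; FDSS kinetic fluorescence (Ex 480/Em 530) read at 1 s/cycle after 23 nL compound addition. Agonist-mode calcium response recorded before the 10 nM TRH (EC20) addition.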
# Chain of D(1A) dopamine receptor (Homo sapiens) (P21728 whole entry, looked up): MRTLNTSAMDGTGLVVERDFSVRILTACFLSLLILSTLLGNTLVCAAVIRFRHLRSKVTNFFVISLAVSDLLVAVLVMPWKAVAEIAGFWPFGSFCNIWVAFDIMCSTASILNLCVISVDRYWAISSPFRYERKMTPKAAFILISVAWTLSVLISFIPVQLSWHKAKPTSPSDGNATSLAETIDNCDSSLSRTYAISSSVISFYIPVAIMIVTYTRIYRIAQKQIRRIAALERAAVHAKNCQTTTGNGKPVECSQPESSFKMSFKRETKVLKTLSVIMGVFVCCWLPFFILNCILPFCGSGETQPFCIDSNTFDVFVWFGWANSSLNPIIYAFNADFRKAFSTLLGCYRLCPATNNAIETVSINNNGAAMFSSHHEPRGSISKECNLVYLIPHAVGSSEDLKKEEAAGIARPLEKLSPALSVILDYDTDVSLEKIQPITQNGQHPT
# Chain of Thyrotropin-releasing hormone receptor (Homo sapiens) (P34981 whole entry, looked up): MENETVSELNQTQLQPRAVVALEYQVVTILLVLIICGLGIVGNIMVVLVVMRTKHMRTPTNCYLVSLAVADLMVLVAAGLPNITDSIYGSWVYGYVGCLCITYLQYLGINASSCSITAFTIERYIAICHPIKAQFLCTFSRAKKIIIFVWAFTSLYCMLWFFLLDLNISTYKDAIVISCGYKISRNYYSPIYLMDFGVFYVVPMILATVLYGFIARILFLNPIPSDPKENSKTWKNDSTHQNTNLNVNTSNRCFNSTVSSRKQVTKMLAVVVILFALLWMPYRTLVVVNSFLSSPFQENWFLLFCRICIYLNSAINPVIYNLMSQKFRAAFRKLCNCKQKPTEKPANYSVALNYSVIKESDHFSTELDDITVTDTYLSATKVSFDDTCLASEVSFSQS
# Chain of Thyrotropin receptor (Homo sapiens) (P16473 whole entry, looked up): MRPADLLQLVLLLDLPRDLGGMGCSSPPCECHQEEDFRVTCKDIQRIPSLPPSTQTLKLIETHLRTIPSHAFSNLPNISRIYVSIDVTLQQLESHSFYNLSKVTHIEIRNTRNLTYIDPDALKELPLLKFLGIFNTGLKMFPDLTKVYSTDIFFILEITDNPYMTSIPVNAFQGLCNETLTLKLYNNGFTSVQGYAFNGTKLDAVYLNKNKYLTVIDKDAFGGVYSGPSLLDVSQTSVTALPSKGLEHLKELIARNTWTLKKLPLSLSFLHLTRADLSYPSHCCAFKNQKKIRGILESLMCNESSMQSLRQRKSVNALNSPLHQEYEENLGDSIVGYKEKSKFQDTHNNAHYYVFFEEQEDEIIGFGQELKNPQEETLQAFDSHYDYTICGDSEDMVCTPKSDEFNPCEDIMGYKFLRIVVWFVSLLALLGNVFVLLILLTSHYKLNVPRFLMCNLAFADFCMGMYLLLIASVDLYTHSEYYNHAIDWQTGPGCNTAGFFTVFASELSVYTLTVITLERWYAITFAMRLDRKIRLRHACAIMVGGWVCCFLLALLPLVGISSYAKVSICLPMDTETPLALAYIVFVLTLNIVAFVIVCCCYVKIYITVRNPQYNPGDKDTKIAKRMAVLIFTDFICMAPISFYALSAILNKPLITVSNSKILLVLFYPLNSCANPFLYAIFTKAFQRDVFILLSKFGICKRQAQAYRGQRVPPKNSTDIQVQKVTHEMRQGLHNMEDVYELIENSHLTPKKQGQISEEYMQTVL
# Chain of ATPase family AAA domain-containing protein 5 (Homo sapiens) (Q96QE3 whole entry, looked up, the tested form may be a part): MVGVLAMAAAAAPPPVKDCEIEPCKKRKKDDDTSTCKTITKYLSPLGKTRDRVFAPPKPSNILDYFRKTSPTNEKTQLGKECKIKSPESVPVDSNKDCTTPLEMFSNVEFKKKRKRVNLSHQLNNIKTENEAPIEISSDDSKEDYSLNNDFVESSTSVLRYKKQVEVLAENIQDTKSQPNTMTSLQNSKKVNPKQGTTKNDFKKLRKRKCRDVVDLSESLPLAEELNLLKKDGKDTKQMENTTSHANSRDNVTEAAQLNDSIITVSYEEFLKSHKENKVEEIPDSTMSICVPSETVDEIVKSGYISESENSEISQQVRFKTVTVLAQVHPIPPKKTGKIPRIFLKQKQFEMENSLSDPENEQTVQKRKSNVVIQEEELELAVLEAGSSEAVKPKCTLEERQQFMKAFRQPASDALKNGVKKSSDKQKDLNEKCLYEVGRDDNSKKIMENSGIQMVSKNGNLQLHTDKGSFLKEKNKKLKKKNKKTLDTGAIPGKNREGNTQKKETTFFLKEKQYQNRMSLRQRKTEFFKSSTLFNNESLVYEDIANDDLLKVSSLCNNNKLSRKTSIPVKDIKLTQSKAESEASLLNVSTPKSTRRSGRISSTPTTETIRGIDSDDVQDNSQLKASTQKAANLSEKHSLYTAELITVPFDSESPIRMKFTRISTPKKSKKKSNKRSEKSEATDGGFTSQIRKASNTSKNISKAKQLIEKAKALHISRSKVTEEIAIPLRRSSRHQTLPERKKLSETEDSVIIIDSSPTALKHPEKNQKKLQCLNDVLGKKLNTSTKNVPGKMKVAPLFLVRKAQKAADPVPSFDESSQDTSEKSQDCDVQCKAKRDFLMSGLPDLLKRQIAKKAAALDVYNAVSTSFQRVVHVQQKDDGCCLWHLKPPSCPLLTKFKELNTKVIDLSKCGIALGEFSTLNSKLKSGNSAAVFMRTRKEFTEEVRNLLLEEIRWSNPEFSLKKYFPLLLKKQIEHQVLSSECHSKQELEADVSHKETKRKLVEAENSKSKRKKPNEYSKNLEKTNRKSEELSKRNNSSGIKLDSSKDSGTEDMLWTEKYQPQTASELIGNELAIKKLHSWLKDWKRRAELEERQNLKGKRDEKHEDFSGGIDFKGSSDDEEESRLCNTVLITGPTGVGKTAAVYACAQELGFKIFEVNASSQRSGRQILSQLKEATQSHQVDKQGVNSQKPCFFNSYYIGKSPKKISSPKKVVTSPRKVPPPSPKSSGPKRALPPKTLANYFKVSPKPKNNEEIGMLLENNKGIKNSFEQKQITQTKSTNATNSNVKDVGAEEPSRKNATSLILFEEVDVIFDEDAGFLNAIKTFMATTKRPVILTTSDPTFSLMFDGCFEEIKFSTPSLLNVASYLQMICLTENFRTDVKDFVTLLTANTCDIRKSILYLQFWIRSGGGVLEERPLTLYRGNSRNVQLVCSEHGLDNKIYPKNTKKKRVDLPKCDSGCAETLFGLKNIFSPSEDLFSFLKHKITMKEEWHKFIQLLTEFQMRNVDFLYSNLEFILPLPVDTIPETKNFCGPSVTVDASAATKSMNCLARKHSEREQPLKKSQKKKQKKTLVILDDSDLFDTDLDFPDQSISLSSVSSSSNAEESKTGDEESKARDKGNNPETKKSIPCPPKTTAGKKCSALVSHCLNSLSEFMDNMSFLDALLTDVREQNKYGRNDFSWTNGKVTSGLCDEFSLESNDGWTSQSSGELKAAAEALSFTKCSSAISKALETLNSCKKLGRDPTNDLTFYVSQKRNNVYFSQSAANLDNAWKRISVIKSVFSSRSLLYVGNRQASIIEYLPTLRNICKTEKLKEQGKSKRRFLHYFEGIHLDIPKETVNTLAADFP
# Chain of Methanococcus maripaludis chaperonin (MmCpn) (Q6LX38 1-543): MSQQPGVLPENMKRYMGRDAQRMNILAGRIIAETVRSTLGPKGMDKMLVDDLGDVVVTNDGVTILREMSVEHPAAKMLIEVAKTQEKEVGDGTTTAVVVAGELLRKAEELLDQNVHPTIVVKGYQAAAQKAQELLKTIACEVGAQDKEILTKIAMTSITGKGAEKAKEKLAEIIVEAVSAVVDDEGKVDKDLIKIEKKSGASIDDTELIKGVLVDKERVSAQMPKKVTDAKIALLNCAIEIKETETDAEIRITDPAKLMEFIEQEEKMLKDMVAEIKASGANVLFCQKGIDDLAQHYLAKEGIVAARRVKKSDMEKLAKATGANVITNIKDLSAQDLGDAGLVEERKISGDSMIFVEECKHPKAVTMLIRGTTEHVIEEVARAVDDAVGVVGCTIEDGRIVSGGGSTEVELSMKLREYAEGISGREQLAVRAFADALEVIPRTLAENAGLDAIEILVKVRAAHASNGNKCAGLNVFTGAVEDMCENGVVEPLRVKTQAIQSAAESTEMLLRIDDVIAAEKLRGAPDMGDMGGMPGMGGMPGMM
# Chain of Chromobox protein homolog 1 (Homo sapiens) (P83916 whole entry, looked up): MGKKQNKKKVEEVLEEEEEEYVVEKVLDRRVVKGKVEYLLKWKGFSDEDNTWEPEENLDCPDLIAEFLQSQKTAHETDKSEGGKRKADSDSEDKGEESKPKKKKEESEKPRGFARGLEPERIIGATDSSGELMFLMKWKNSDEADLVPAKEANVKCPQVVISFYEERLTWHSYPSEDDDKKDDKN
# Chain of M-phase phosphoprotein 8 (Homo sapiens) (Q99549 whole entry, looked up): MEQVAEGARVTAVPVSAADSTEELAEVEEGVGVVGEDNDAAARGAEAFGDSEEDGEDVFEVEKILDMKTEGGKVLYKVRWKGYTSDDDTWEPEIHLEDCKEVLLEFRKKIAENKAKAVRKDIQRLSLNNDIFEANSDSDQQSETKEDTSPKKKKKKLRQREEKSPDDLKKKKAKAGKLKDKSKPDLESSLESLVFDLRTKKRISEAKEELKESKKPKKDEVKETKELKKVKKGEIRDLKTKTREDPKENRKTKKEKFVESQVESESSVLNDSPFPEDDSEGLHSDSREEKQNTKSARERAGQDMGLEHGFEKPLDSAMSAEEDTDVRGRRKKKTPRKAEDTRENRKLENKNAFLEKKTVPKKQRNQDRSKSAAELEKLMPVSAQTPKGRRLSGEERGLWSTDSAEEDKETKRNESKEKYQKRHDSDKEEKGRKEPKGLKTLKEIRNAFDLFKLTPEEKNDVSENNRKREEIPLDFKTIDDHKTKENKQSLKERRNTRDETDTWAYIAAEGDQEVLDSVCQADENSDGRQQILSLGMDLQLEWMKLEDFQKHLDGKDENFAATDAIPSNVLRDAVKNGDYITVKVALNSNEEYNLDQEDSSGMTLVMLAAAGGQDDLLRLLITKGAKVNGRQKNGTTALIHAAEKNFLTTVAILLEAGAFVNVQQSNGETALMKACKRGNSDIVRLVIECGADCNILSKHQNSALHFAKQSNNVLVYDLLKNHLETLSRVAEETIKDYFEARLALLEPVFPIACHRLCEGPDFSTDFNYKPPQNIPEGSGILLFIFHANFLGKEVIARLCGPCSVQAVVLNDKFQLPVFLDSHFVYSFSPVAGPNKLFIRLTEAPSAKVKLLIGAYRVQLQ
Compound,outcome [1],Potency [2],Potency [3],Potency [4],outcome [5],Potency [6],Potency [7],Potency [8],Potency [9],outcome [10],outcome [11],Potency [12],Potency [13],Potency [14],Potency [15],Potency [16],outcome [17],activation [18] [%]
N=C(N)c1ccc(N)cc1,inactive,inactive,inactive,inactive,inactive,inactive,inactive,inactive,inactive,inactive,inactive,inactive,inactive,inactive,inactive,inactive,,
COC(=O)[C@H](NC(=O)c1cc(-c2ccccc2)nc2ccccc12)c1ccccc1,inactive,inactive,inactive,inactive,inactive,inactive,inactive,inactive,inactive,inactive,inactive,inactive,,inactive,inactive,,inactive,-5.81
NC(N)=N[C@@H](CCC(=O)O)C(=O)O,inactive,inactive,inactive,inactive,inactive,inactive,inactive,inactive,inactive,inactive,inactive,inactive,inactive,inactive,inactive,inactive,,0.0625
CC(=O)NNC(=O)N1Cc2ccccc2Oc2ccc(Cl)cc21,inactive,inactive,inactive,inactive,inactive,inactive,inactive,inactive,inactive,inactive,inactive,inactive,inactive,inactive,inactive,inactive,inactive,0.562
COc1ccccc1N1CCN(CCCCN2C(=O)c3ccccc3C2=O)CC1,inactive,inactive,inactive,inactive,inactive,inactive,inactive,inactive,inactive,inactive,inactive,inactive,inactive,10 µM (active),,inactive,inactive,-3.44
CC(N)(C(=O)O)c1ccc(C(=O)O)cc1 (stereo unspecified),inactive,inactive,inactive,inactive,inactive,inactive,inactive,inactive,inactive,inactive,inactive,inactive,inactive,inactive,,inactive,inactive,1.12
NC(N)=[N+]1CCc2ccccc2C1,inactive,inactive,inactive,inactive,inactive,inactive,inactive,inactive,inactive,inactive,inactive,inactive,,inactive,inactive,inactive,inactive,-0.125
NC/C=C\C(=O)O,inactive,inactive,inactive,inactive,inactive,inactive,inactive,inactive,inactive,inactive,inactive,inactive,inactive,inactive,inactive,inactive,inactive,0.75
N[C@H]1CONC1=O,inactive,inactive,inactive,inactive,inactive,inactive,inactive,inactive,inactive,inactive,inactive,inactive,inactive,inactive,inactive,inactive,inactive,
Cc1cccc(C)c1OCC(N)C(C)C (stereo unspecified),inactive,inactive,inactive,inactive,inactive,inactive,inactive,inactive,inactive,inactive,inactive,inactive,inactive,inactive,inactive,inactive,,
O=C1OC(=O)C2C3CCC(O3)C12 (stereo unspecified),inactive,inactive,inactive,inactive,inactive,inactive,inactive,inactive,inactive,inactive,inactive,inactive,inactive,inactive,,inactive,inactive,0.938
CC(C)Cn1c(=O)n(C)c(=O)c2[nH]cnc21,inactive,inactive,inactive,inactive,inactive,inactive,inactive,inactive,inactive,inactive,inactive,inactive,inactive,inactive,inactive,inactive,inactive,0.875
NC1C=CC=C(C(=O)O)C1 (stereo unspecified),inactive,inactive,inactive,inactive,inactive,inactive,inactive,inactive,inactive,inactive,inactive,inactive,inactive,inactive,,inactive,inactive,
O=[N+]([O-])c1cccc2cn[nH]c12,inactive,inactive,inactive,inactive,inactive,inactive,inactive,inactive,inactive,inactive,inactive,inactive,inactive,inactive,inactive,inactive,inactive,0.5
Clc1nccc2c1ccc1ccccc12,inactive,inactive,inactive,inactive,inactive,inactive,inactive,inactive,inactive,inactive,inactive,inactive,inactive,inactive,inactive,inactive,inactive,-6.94
